Test results taken from PubChem BioAssay (Tox21).
Results filed as inconclusive are left out. Active and inactive are the calls of the source. Unless noted, calls come from the whole dose curve; as a rule, active = well fitted curve in the direction sought with a large enough effect in the repeat runs; inconclusive = weak or mixed curves; inactive = no such curve, though single readings can be large; an effect the other way counts as inactive or inconclusive.

Experiments:
[1] = qHTS assay to identify aromatase inhibitors - cell viability counter screen (AID 743084);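 note: cells stimulated with testosterone during compound exposure; nearly all actives have a fitted effect of over 55% in size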
[2] = biological target: Aryl hydrocarbon receptor (Homo sapiens) (UniProt P35869); assay: qHTS assay to identify small molecule that activate the aryl hydrocarbon receptor (AhR) signaling pathway (AID 743085);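 note: HG2L7.5c1 human HepG2 liver cells with stably integrated DRE-driven firefly reporter; series mostly up to about 70 µM; nearly all actives have a fitted effect of over 15% in size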
Procedure, shortened: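 Steps: seed HepG2-AhR-luc cells; allow 5 h at 37C; pin-transfer test compound or vehicle; incubate 24 h at 37C; add viability dye (30 min, 37C) and read fluorescence; add luciferase substrate (30 min, RT) and read luminescence.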

[3] = qHTS assay to identify small molecule that activate the aryl hydrocarbon receptor (AhR) signaling pathway - cell viability counter screen (AID 743086);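 note: HepG2 liver cells carrying the AhR DRE luciferase reporter; series mostly up to about 70 µM; nearly all actives have a fitted effect of over 45% in size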
Procedure, shortened: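 HepG2-AhR-luc (HG2L7.5c1) cells, 4000/well, treated 24 h at 37 C with compound; viability measured as CellTiter-Fluor fluorescence after 30 min in the same wells as the luciferase read.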

[4] = biological target: Peroxisome proliferator-activated receptor gamma (Homo sapiens) (UniProt P37231); assay: qHTS assay to identify small molecule agonists of the peroxisome proliferator-activated receptor gamma (PPARg) signaling pathway (AID 743094; active = well fitted activation curve with a large enough effect in the signal ratio in the repeat runs, not every such curve was filed as active; the % refers to the signal ratio)
Procedure, shortened: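 Reporter activation was scored by fluorescence of cleaved LiveBLAzer B/G substrate (1 h, room temperature) in PPARg-bla HEK293H cells previously treated 17 h at 37C with DMSO-dissolved compounds.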

[5] = qHTS assay to identify small molecule antagonists of the peroxisome proliferator-activated receptor gamma (PPARg) signaling pathway - cell viability counter screen (AID 743194); note: nearly all actives have a fitted effect of over 55% in size
Procedure, shortened: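 Cytotoxicity counter screen in PPARg-bla HEK293H cells, same wells as reporter assay. Compounds plus 50 nM rosiglitazone (final) for 17 h at 37 C, then viability read by CellTiter-Glo luminescence.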

[6] = qHTS assay for small molecule agonists of the antioxidant response element (ARE) signaling pathway (AID 743202; active = well fitted activation curve with a large enough effect in the signal ratio in the repeat runs, not every such curve was filed as active; the % refers to the signal ratio)
Procedure, shortened: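 HepG2 ARE-bla reporter line, 2,000 cells/well; 5 h preincubation 37 C/5% CO2; compound (DMSO) 16 h 37 C; B/G FRET substrate 2 h RT; fluorescence intensity.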

[7] = qHTS assay for small molecule activators of the heat shock response signaling pathway - cell viability counter screen (AID 743209); note: nearly all actives have a fitted effect of over 50% in size
Procedure, shortened: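 Viability of HSE-bla HeLa cells is measured with CellTiter-Glo in the wells already used for the reporter read. Compound exposure lasts 5 h at 37 C, and luminescence is read after 30 min at room temperature.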

[8] = qHTS assay to identify small molecule agonists of the peroxisome proliferator-activated receptor delta (PPARd) signaling pathway - cell viability counter screen (AID 743211); note: nearly all actives have a fitted effect of over 55% in size
Procedure, shortened: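 Viability of GeneBLAzer PPARd UAS-bla HEK293H cells was assessed after 17 h compound incubation at 37C, using CellTiter-Glo reagent added after the reporter read and luminescence recorded 30 min later.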

[9] = qHTS assay to identify small molecule antagonists of the peroxisome proliferator-activated receptor delta (PPARd) signaling pathway - cell viability counter screen (AID 743213); note: nearly all actives have a fitted effect of over 50% in size
Procedure, shortened: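 CellTiter-Glo was added to PPARd-bla HEK293H wells following 17 h compound treatment in the presence of 300 nM L165041. Luminescence was recorded after 30 min at room temperature.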

[10] = qHTS assay to identify small molecule antagonists of the farnesoid-X-receptor (FXR) signaling pathway - cell viability counter screen (AID 743221; active = well fitted cell-killing curve with a large enough effect in the repeat runs, not every such curve was filed as active; note: nearly all actives have a fitted effect of over 50% in size)
Procedure, shortened: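 Quantitative HTS of the Tox21 10K library run in parallel with the beta-lactamase reporter read. HEK 293T cells carrying a UAS-driven bla reporter got compound and 50 uM CDCA (final) for 16 h; ATP-based luminescence followed.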

[11] = biological target: Vitamin D3 receptor (Homo sapiens) (UniProt P11473); assay: qHTS assay to identify small molecule agonists of the vitamin D receptor (VDR) signaling pathway (AID 743222; calls by dose curve)
Procedure, shortened: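 Fluorescence from cleaved LiveBLAzer B/G FRET substrate served as readout. VDR-bla cells had been treated 16 h at 37C with test compounds in DMSO, following a 4 h settling period, and substrate was loaded for 2 h at RT.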

[12] = biological target: Vitamin D3 receptor (Homo sapiens) (UniProt P11473); assay: qHTS assay to identify small molecule antagonists of the vitamin D receptor (VDR) signaling pathway (AID 743223; active = well fitted inhibition curve with a large enough effect in the signal ratio in the repeat runs, not every such curve was filed as active; the % refers to the signal ratio)
Procedure, shortened: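 Fluorescence from LiveBLAzer B/G FRET substrate, read after 2 h at room temperature, reflects beta-lactamase reporter activity in VDR-bla cells treated 16 h at 37C with compounds and agonist 1alpha,25-dihydroxyvitamin D3 (3 nM final).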

[13] = qHTS assay for small molecule agonists of the antioxidant response element (ARE) signaling pathway - cell viability counter screen (AID 743203; calls by dose curve; note: nearly all actives have a fitted effect of over 55% in size)
Procedure, shortened: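 Viability counter screen: stably transfected ARE-bla HepG2 line, 16 hrs compound exposure at 37C/5% CO2, ATP-based CellTiter-Glo luminescence measured in the reporter wells.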

[14] = qHTS assay for small molecule activators of the heat shock response signaling pathway (AID 743210; active = well fitted activation curve with a large enough effect in the signal ratio in the repeat runs, with a control signal flat, not every such curve was filed as active; the % refers to the signal ratio;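 note: HeLa cells with beta-lactamase reporter driven by heat shock elements; series mostly up to about 63 µM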)
Procedure, shortened: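 Beta-lactamase reporter read-out: FRET substrate fluorescence after 2.5 h at RT, following 5 h compound treatment at 37 C of HeLa cells carrying HSE-driven bla reporter; quantitative HTS format.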

[15] = biological target: Peroxisome proliferator-activated receptor delta (Homo sapiens) (UniProt Q03181); assay: qHTS assay to identify small molecule agonists of the peroxisome proliferator-activated receptor delta (PPARd) signaling pathway (AID 743212; calls by dose curve)
Procedure, shortened: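 Read-out: beta-lactamase FRET fluorescence after 2 h room-temperature incubation with LiveBLAzer B/G substrate. Cells were HEK293H carrying a UAS-bla reporter for PPARd, treated at 37 C with DMSO-dissolved compounds.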

[16] = biological target: Peroxisome proliferator-activated receptor delta (Homo sapiens) (UniProt Q03181); assay: qHTS assay to identify small molecule antagonists of the peroxisome proliferator-activated receptor delta (PPARd) signaling pathway (AID 743215; active = well fitted inhibition curve with a large enough effect in the signal ratio in the repeat runs, not every such curve was filed as active; the % refers to the signal ratio;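 note: cells stimulated with agonist L165041 at 300 nM final during compound exposure; series mostly up to about 62 µM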)
Procedure, shortened: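 Plated HEK293H PPARd-bla cells rested 5 h at 37 C and 5% CO2. Compound, then agonist L165041 at 300 nM final, was added; 17 h at 37 C followed. Substrate loading, 2 h room temperature, fluorescence measured.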

[17] = qHTS assay to identify small molecule agonists of the farnesoid-X-receptor (FXR) signaling pathway - cell viability counter screen (AID 743218); note: nearly all actives have a fitted effect of over 45% in size
Procedure, shortened: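 Viability of FXR-bla HEK 293T cells is measured by ATP-based CellTiter-Glo luminescence following 16 h compound treatment at 37 C and a prior 2 h room-temperature beta-lactamase substrate step.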

[18] = biological target: Peroxisome proliferator-activated receptor gamma (Homo sapiens) (UniProt P37231); assay: qHTS assay to identify small molecule antagonists of the peroxisome proliferator-activated receptor gamma (PPARg) signaling pathway (AID 743191; calls by dose curve; note: series mostly up to about 63 µM; nearly all actives have a fitted effect of over 30% in size)
Procedure, shortened: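 GeneBLAzer PPARg UAS-bla HEK293H cells, 5 h post-plating, exposed to compounds 17 h at 37C. LiveBLAzer B/G FRET substrate added for 1 h at room temperature; beta-lactamase reporter read by fluorescence intensity.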

[19] = biological target: Bile acid receptor (Homo sapiens) (UniProt Q96RI1); assay: qHTS assay to identify small molecule antagonists of the farnesoid-X-receptor (FXR) signaling pathway (AID 743217; active = well fitted inhibition curve with a large enough effect in the signal ratio in the repeat runs, not every such curve was filed as active; the % refers to the signal ratio)
Procedure, shortened: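 Screen of the Tox21 10K library in quantitative HTS format using FXR-UAS-bla HEK 293T reporter cells. Agonist chenodeoxycholic acid, 50 uM final, added with compounds; 16 h incubation at 37 °C; beta-lactamase FRET fluorescence measured.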

[20] = biological target: Bile acid receptor (Homo sapiens) (UniProt Q96RI1); assay: qHTS assay to identify small molecule agonists of the farnesoid-X-receptor (FXR) signaling pathway (AID 743220; active = well fitted activation curve with a large enough effect in the signal ratio in the repeat runs, not every such curve was filed as active; the % refers to the signal ratio)
Procedure, shortened: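 FXR-UAS-bla HEK 293T cells carrying a UAS-driven beta-lactamase reporter were plated for 5 h at 37C/5% CO2, then exposed to DMSO-dissolved Tox21 10K compounds for 16 h at 37C. A LiveBLAzer B/G FRET substrate was loaded for 2 h at room temperature before fluorescence reading.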

Measured: Potency

Peroxisome proliferator-activated receptor delta (Homo sapiens), sequence (Q03181 whole entry, looked up): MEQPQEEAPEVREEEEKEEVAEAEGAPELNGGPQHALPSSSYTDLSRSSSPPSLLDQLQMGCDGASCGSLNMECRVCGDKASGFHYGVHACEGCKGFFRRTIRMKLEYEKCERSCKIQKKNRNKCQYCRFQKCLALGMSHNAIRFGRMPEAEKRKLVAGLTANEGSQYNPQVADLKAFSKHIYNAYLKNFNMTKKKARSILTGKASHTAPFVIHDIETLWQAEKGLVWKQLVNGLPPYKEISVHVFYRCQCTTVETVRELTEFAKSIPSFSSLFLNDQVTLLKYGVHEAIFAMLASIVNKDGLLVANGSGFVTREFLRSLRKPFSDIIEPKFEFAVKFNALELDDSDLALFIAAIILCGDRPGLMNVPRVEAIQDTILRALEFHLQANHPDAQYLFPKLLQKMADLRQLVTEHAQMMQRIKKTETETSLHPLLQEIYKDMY
Peroxisome proliferator-activated receptor gamma (Homo sapiens), sequence (P37231 whole entry, looked up): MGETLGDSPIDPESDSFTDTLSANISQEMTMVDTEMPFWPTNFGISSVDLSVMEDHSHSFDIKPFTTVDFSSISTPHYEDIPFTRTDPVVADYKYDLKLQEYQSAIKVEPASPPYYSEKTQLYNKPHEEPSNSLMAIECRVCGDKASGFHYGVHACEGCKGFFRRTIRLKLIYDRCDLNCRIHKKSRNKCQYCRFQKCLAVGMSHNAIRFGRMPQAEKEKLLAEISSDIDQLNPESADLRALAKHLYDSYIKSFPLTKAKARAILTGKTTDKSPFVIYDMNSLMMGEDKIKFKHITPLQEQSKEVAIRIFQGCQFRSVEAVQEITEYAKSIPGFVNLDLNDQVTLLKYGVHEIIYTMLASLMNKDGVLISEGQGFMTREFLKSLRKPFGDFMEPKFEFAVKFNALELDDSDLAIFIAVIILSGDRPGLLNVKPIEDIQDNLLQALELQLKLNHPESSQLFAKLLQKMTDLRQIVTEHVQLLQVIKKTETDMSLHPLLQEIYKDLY
Vitamin D3 receptor (Homo sapiens), sequence (P11473 whole entry, looked up): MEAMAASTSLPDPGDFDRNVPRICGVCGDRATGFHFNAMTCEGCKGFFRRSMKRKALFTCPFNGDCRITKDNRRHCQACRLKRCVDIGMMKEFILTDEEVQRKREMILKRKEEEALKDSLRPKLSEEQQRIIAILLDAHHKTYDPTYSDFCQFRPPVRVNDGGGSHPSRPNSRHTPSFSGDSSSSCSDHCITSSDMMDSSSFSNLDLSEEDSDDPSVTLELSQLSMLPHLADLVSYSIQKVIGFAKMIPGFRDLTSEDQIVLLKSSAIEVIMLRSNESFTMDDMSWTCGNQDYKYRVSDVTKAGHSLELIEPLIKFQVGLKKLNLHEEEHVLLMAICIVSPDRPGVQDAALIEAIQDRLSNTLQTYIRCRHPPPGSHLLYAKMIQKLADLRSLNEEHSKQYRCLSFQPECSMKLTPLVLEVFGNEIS
Bile acid receptor (Homo sapiens), sequence (Q96RI1 whole entry, looked up): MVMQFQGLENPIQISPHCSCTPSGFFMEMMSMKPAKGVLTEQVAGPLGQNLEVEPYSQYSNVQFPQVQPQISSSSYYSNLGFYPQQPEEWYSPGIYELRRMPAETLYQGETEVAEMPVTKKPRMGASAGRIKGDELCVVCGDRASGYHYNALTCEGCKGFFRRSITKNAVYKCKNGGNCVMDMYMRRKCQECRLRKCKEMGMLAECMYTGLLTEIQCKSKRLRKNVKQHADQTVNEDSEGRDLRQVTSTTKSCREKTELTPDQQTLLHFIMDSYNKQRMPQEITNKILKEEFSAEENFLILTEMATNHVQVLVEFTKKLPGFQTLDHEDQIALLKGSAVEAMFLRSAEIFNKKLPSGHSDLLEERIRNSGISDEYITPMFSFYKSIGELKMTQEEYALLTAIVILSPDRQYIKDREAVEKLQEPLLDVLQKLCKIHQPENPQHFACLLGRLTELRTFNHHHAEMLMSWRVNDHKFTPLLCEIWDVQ
Aryl hydrocarbon receptor (Homo sapiens), sequence (P35869 whole entry, looked up): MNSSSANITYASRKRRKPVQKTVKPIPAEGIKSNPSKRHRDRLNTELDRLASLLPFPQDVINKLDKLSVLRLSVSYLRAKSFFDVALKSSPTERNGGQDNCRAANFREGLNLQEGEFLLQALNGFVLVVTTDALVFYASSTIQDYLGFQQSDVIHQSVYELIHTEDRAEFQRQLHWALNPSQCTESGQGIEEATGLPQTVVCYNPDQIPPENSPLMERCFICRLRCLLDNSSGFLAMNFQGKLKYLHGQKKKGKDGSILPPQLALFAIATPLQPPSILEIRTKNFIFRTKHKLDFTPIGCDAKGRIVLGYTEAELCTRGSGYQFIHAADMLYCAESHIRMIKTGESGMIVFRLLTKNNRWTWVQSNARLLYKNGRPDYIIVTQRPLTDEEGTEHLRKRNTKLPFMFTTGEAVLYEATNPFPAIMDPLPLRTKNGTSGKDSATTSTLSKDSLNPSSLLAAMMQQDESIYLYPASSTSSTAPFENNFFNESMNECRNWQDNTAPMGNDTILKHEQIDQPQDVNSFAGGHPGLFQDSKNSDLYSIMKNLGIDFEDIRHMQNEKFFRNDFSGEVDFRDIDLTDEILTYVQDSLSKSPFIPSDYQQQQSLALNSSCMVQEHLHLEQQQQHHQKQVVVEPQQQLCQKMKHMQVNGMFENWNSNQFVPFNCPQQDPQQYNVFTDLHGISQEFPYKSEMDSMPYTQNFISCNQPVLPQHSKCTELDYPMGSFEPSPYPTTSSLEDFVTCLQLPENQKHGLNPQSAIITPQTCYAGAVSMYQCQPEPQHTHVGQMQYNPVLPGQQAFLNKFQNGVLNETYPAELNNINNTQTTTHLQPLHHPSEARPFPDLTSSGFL

CN(C)CCCO[C@@H]1[C@H]2OC(C)(C)O[C@H]2O[C@@H]1C(O)CO (some centres undefined)
not listed: [13] | [14] | [15] | [16] | [17] | [18] | [19] | [20]
inactive: all other assays above

C#CCN[C@@H]1CCc2ccccc21
not listed: [7] | [10] | [11] | [12] | [18] | [19] | [20]
inactive: all other assays above

CCCC(=O)Nc1ccc(OCC(O)CNC(C)C)c(C(C)=O)c1 (centres undefined)
not listed: [13] | [18] | [19] | [20]
inactive: all other assays above

C=CCCCC
not listed: [6] | [11] | [12] | [17] | [18] | [19] | [20]
inactive: all other assays above

Cc1ccc(C)c([N+](=O)[O-])c1
not listed: [6] | [18] | [19] | [20]
inactive: all other assays above

CCCCCCC1(C)CCC(=O)O1 (centres undefined)
not listed: [2] | [9] | [16] | [17] | [19] | [20]
inactive: all other assays above

CN(C)CCN(C)CCO
not listed: [6] | [13] | [15] | [16] | [18]
inactive: all other assays above

C=CCCCCCCCC
not listed: [2] | [12] | [19] | [20]
inactive: all other assays above

OC1OCCOC1O (centres undefined)
not listed: [4] | [10] | [14] | [15] | [16] | [17] | [18] | [19]
inactive: all other assays above

C=CCSSCCC
not listed: [2] | [10] | [19] | [20]
inactive: all other assays above

Nc1nc(-c2ccccc2)c(Br)c(=O)[nH]1
not listed: [2] | [10] | [19] | [20]
inactive: all other assays above

Cc1c(NC(=O)c2cccnc2)c(=O)n(-c2ccccc2)n1C
not listed: [5] | [10] | [17] | [18]
inactive: all other assays above

CC1(C)Cc2cccc(N)c2O1
not listed: [2] | [17]
inactive: all other assays above

O=C1CCC(=O)N1Cl
not listed: [2] | [10] | [19] | [20]
inactive: all other assays above
